MRP resist rev: reverses drug resistance mediated by MRP | H69AR cells + 2 uM doxorubicin, CellTiter-Glo, 72 h | differential viability (reversal), % at 10 µM | 0.04% of 85,000 active | AID 602;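 active = viability drop by adding the cancer drug above about 55%, with treated viability meeting a 40% cutoff, limit read from the data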;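 also: viability without doxorubicin minus viability with 2 µM doxorubicin for each compound; larger differential means the compound sensitizes cells more to doxorubicin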
MRP-1 activ: MRP-1 activation; H69AR cells + doxorubicin, viability rescue, CellTiter-Glo; viability increase, % at 10 µM; 0.61% of 140,000 active;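 active = viability gain under doxorubicin at or above a set limit, the compound median plus 3 SD, cut at about 4.7% in these data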;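 also: MRP-1 overexpressing cells given doxorubicin 25 µM after compound pretreatment; 18-22 h compound pretreatment then 72 h with doxorubicin before readout; 0% = doxorubicin-only wells and 100% = vehicle-treated cells without doxorubicin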
CYP2C19 inhib: inhibitors of human CYP2C19. 21% of 96,000 active. CYP2C19 Supersomes, luciferin-H EGE luminescence, 30 min. inhibition, % at 5 µM. AID 778;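 active = CYP2C19 inhibition above a set limit at 5 µM in the primary screen, cut at about 50% in these data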;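 also: plate controls were negative control wells for no effect and 2.5 mM tranylcypromine positive control for full effect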
CYP2C9 act: CYP2C9 (human) activation | P11712 | recombinant CYP2C9, luciferin-H conversion, luminescence; active compounds read high; factor 1 = untreated enzyme, 0 = blocked | activation factor at 5 µM | 1.4% of 96,000 active;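 active = activation factor of 2 or more for CYP2C9 at a 5 µM dose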;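 also: 0 = sulfaphenazole-blocked wells and 1 = vehicle-only wells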
Target sequence (P11712 whole entry, looked up): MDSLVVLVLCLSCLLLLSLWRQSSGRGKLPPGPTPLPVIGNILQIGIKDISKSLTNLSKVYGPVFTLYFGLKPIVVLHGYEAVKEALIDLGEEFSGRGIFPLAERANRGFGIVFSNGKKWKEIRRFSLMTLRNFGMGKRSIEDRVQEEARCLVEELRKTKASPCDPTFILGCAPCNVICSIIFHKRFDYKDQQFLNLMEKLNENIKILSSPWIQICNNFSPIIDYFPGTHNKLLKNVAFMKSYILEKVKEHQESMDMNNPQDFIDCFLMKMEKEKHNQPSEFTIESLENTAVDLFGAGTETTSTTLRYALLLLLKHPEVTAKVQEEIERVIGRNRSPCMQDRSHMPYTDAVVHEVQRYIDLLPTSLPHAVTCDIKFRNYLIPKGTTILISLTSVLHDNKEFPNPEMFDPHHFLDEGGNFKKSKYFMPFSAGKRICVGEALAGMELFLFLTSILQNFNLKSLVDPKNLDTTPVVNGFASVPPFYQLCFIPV
CYP2C19 act: increases human CYP2C19 enzyme activity | activation factor at 5 µM | 96,000 tested, under 10 active | P33261 | recombinant CYP2C19, luciferin-H EGE luminescence; active compounds read high; 0 = fully inhibited enzyme, 1 = untreated enzyme | AID 1025;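 active = activation factor of at least 2 at 5 µM in the primary screen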;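 also: 0 = wells with 2.5 mM tranylcypromine and 1 = vehicle-only wells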
CYP2C9 inh: blocks human cytochrome P450 2C9; P11712; CYP2C9 Supersomes, luciferin-H conversion, luminescence; inhibition, % at 5 µM; 20% of 96,000 active; AID 777;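 active = blocking of liver enzyme CYP2C9 beyond about 50% at 5 µM, limit read from the data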
* = called active by the depositor; . = no result shown. In the library only some 21% were active in any assay of this set; here they are far more common.

SMILES	MRP resist rev	MRP-1 activ	CYP2C19 inhib	CYP2C9 act	CYP2C19 act	CYP2C9 inh
CCCOc1cc(CC(=O)NCc2ccco2)ccc1OC	16	-1	71*	0.4	0.3	63*
Cc1ccc(C(C2C(=O)CC(C)(C)CC2=O)C2C(=O)CC(C)(C)CC2=O)s1	.	0	19	1	0.8	0
CCOC(=O)c1sc(NC(=O)c2cc3c(C)nn(-c4ccccc4)c3s2)nc1C	-13	.	-4	1	1	4
Cc1ccc(C2CC(c3ccc(C)cc3)n3nc(N)nc3N2)cc1 (configuration not stated)	.	-2	47	0.6	0.5	42
CCC(C(=O)Nc1nnc(-c2ccco2)s1)c1ccccc1 (configuration not stated)	1	-3	25	0.4	0.8	55*
CCC1CCCCN1C(=S)Nc1ccc(OC(F)F)cc1 (configuration not stated)	.	2	.	.	.	.
Cc1cccc(NC(=O)CN2C(=O)NC(Cc3ccccc3)C2=O)c1 (configuration not stated)	5	0	47	0.4	0.5	60*
CC(=O)N1CCc2cc(S(=O)(=O)NCCC(=O)Nc3cccc(C)c3)ccc21	-8	-1	6	0.7	0.9	33
CCNC(=O)COc1ccc(S(=O)(=O)Nc2ccccc2)cc1	-13	-1	39	0.4	0.6	62*
Cn1nc(C(=O)N2CCN(S(=O)(=O)c3ccccc3)CC2)c2ccccc2c1=O	0	0	-6	1	1.1	2
O=[N+]([O-])c1cccc(C=Nc2cc3c(cc2Br)OCCO3)c1	.	-2	.	.	.	.
Cc1ccc(C)c2[nH]c(=O)c(CN(Cc3ccco3)S(=O)(=O)c3ccc4c(c3)OCCO4)cc12	-9	5.4*	75*	0.3	0.2	67*
c1ccc(CCn2c(SCc3ccccc3)nnc2-c2ccncc2)cc1	2	-4	.	.	.	.
COc1ccc2cc(CCNC(=O)c3ccc(Br)o3)c(=O)[nH]c2c1	7	-3	51*	0.8	0.5	25
Cc1cc(OC(=O)c2ccco2)c2c(C)cc(=O)oc2c1	5	-2	-4	1.5	1	-49
CCOC(=O)C1CCCN(C(=O)CSc2nccn2C)C1 (configuration not stated)	-14	-2	55*	0.8	0.4	15
NC(=O)C[C@@H]1N[C@]2(C(=O)Nc3ccccc32)[C@@H]2C(=O)N(C3CCCCC3)C(=O)[C@H]12	1	1	21	1	0.8	4
Cc1cc(C)nc(N2CCC(C(=O)NCc3cccc(C(F)(F)F)c3)CC2)n1	8	-1	-1	1.6	1	-58
Cc1cccc(N2CCN(C(=O)CCn3c(=S)[nH]c4cc5c(cc4c3=O)OCO5)CC2C)c1 (configuration not stated)	-18	2	48	0.5	0.5	53*
NC(=O)C1CCCN(C(=S)Nc2cccc3ccccc23)C1 (configuration not stated)	.	-1	.	.	.	.
CCCCSc1nc2c(cc1C#N)CCC2	6	-1	58*	0.5	0.4	49
COc1cccc(CNC(=O)Cn2cc3c(n2)CCCC3)c1	-3	0	70*	1.2	0.3	-22
Cc1ccc2[nH]c3c(N4CCOCC4)ncnc3c2c1	10	-3	12	0.7	0.9	33
Cc1n[nH]c(C)c1S(=O)(=O)N(CC(=O)N1CCc2ccccc21)c1ccc(C(C)C)cc1	-17	-3	19	0.4	0.8	58*
COC(=O)c1ccc(/C=C/C(=O)c2ccc(OC)c(OC)c2)cc1	.	-2	39	0.8	0.6	23
SMILES	MRP resist rev	MRP-1 activ	CYP2C19 inhib	CYP2C9 act	CYP2C19 act	CYP2C9 inh
O=C(Nc1ccncc1)c1cn(-c2ccccc2)nc1-c1cccs1	-1	-1	94*	0.1	0.1	93*
O=C(CCCn1c(=O)c2sccc2n(CC(=O)NCc2ccco2)c1=O)NCc1ccco1	-13	-3	8	0.8	0.9	20
CC(=O)c1c(C)[nH]c(C(=O)OCC(=O)Nc2cc(C(F)(F)F)ccc2N2CCOCC2)c1C	-27	-2	35	0.4	0.7	58*
CC(C)NC(=O)C(C)n1cccc1C(=O)c1ccccc1 (configuration not stated)	1	-1	18	0.5	0.8	55*
CCCCCOC(=O)Cn1c(=O)oc2ccccc21	-20	2	89*	1.2	0.1	-21
CCOC(=O)C1=C(C)Nc2sc(C(=O)c3ccc(C)cc3)c(N)c2C1c1ccc(C(=O)OC)cc1 (configuration not stated)	.	6.5*	.	.	.	.
CS(=O)(=O)N(CC(=O)NCCSc1ccc(Cl)cc1)c1ccc2c(c1)OCO2	10	-2	69*	0.4	0.3	62*
CSc1cccc(NS(=O)(=O)c2ccc(F)cc2)c1	6	-2	96*	0.1	0	91*
O=C(C(Cc1ccccc1)n1cccc1)N1CCCCCC1 (configuration not stated)	32	-3	69*	0.6	0.3	37

Bioassay records deposited in PubChem BioAssay by several laboratories.
